In PubChem BioAssay (NCI):
Values joined by “and” are separate entries in the source; they are usually repeats but may differ in a detail not shown here. Equal values may be shown once. This is part of a sample that, as a whole, favours compounds with a hit. Of some 83,000 tested, about 20% had one in any assay.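 Cell lines were cultured in 96-well plates, exposed to a single compound concentration, and assessed for percent growth 48 hours later.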 Active and inactive are the calls of the source. The calls were made as follows: active = growth percent below 10; inactive = the rest.

Columns and labels:
Test in all cases: NCI-60 one-dose screen, 48 h (100 = growth as untreated, 0 = no growth, -100 = all killed)
Conditions in all cases: 10 µM unless noted
[1] = test system: HCT-15 colon
[2] = test system: HT29 colon
[3] = test system: SNB-75 CNS
[4] = test system: SNB-19 CNS
[5] = test system: U251 CNS
[6] = test system: PC-3 prostate
[7] = test system: SK-MEL-5 melanoma
[8] = test system: UACC-62 melanoma
[9] = test system: LOX IMVI melanoma
[10] = test system: SK-MEL-28 melanoma

Measured: growth

COC(=O)C12C3C4C1C1C2C3C41NC(=O)c1csc([C@@H](C[C@H](C(C)C)N(C)C(=O)[C@@H](NC(=O)[C@H]2CCCCN2C)C2CC2)OC(C)=O)n1 (stereo not given in full)
active: [2] -16.7% | [7] -14.7%
inactive: [1] 12.6% | [3] 45.3% | [4] 39.7% | [5] 10.8% | [6] 23.5% | [8] 48% | [9] 16.3% | [10] 57.8%

O=C(NC(Cl)=C(Cl)Cl)P(=O)(c1ccccc1)c1ccccc1
inactive: [1] 105% | [2] 112% | [3] 92.3% | [4] 96.1% | [5] 95.5% | [6] 103% | [7] 98.5% | [8] 102% | [9] 101% | [10] 99.6%

C[C@]12CCC(=O)C[C@@H]1CC[C@@H]1[C@@H]2CC[C@]2(C)[C@@H](OC(=O)N(CCCl)N=O)CC[C@@H]12
inactive: [1] 27.9% | [2] 31.6% | [3] 39.4% | [4] 31% | [5] 16.1% | [6] 36.3% | [7] 22.8% | [8] 13.5% | [9] 22.6% | [10] 63.1%

CCCCCCCCCCCCCCCC[N+](C)(C)Cc1ccccc1
active: [2] -43.6% and -81% | [3] -21.6% and -70.3% | [4] -40.3% | [5] -16% and -94.9% | [6] -34.9% and -44.1% | [7] -86.5% and -100% | [8] -26% and -74.5% | [9] -79% and -97.1% | [10] -27.7% and -58.1%
inactive: [1] 64% and 42%

CCCCCCCCCCCCCCCCCCn1cc[n+](C)c1
active: [1] 3.3% and -54.8% | [2] -42.1% and -36.8% | [3] -74.4% and -55.1% | [4] -47.5% and -68% | [5] -0.673% and -63.9% | [6] -7.74% and -8.63% | [7] -81.1% and -74.1% | [8] -70.9% and -82.1% | [9] 0.132% and -52.2% | [10] -49.4% and -52.8%

C/C(=C(\c1ccc(OCCN2CCOCC2)cc1)c1ccc(OC(=O)Cc2ccccc2)cc1)c1ccc(Cl)cc1
inactive: [1] 91.4% | [2] 77.1% | [3] 95.7% | [4] 96.3% | [5] 99.2% | [6] 68.2% | [7] 86.6% | [8] 85.4% | [9] 98.6% | [10] 103%

COC(=O)C1=CCCN(C)C1
inactive: [1] 106% and 100% | [2] 106% and 104% | [3] 103% and 90.3% | [4] 106% and 109% | [5] 107% | [6] 92.9% | [7] 102% | [8] 111% and 101% | [9] 98.3% and 99.8% | [10] 110% and 108%

O=C(NC1=NCC[Se]1)c1ccccc1O
inactive: [1] 82% | [2] 92.1% | [3] 67.3% | [4] 68.5% | [5] 44% | [6] 54.9% | [7] 80.9% | [8] 76.2% | [9] 42.9% | [10] 61.3%

C=CC[PH+](c1ccccc1)c1ccccc1.C=CC[PH+](c1ccccc1)c1ccccc1.[Pt+2].[S-]c1ncccn1.[S-]c1ncccn1
inactive: [3] 58.3% | [4] 74.9% | [5] 59.1% | [6] 38.8% | [7] 66.6% | [8] 27.7%
active: [1] -29.3% | [2] 0.0923% | [9] -68.3% | [10] -30.9%

COc1cc(C2C3=C(CCCC3=O)N(CCO)c3cc4c(cc32)CCC4)cc(OC)c1OC (stereo not given)
inactive: [1] 89.2% | [2] 71.7% | [3] 99.5% | [4] 87.3% | [5] 88.3% | [6] 80.7% | [7] 87.1% | [8] 67.7% | [9] 80.4% | [10] 96.9%

N[C@@H](CCC(=O)CCl)C(=O)O
inactive: [1] 93.7% [20 µM] | [2] 94.2% [20 µM] | [3] 66.9% [20 µM] | [4] 93.4% [20 µM] | [5] 96.5% [20 µM] | [6] 100% [20 µM] | [7] 101% [20 µM] | [8] 92.1% [20 µM] | [9] 96.7% [20 µM] | [10] 103% [20 µM]

C=CC1CN2CCC1CC2C(O)c1ccnc2ccccc12 (stereo not given)
inactive: [1] 116% | [2] 115% | [3] 124% | [4] 124% | [5] 115% | [6] 55.8% | [7] 104% | [8] 113% | [9] 117% | [10] 133%

Cc1cc(N(CCCl)CCCl)ccc1/C=N\NC(=O)c1cccnc1
inactive: [1] 93% and 85.1% | [2] 90.9% and 101% | [3] 71.5% and 86.4% | [4] 94.1% and 105% | [5] 82.9% and 93.2% | [6] 84.3% and 77.6% | [7] 88.8% and 79.1% | [8] 45% and 60.5% | [9] 69.4% | [10] 108% and 97.8%

C#COc1cccc(Nc2ncnc3cc(NC(=O)CF)ccc23)c1
inactive: [1] 28.6% [6.25 µM] | [3] 48.2% [6.25 µM] | [4] 33.7% [6.25 µM] | [5] 23.1% [6.25 µM] | [6] 36% [6.25 µM] | [7] 36.2% [6.25 µM] | [8] 26.4% [6.25 µM] | [9] 36.8% [6.25 µM] | [10] 60.4% [6.25 µM]
active: [2] 4.41% [6.25 µM]

CCOP(=O)(OCC)C(=O)N(CC)CC
inactive: [1] 98.4% | [2] 114% | [3] 102% | [4] 103% | [5] 95% | [6] 96.5% | [7] 94.4% | [8] 107% | [9] 104% | [10] 115%

CCC1(NC(=O)c2cc(F)c(F)c(F)c2F)C(=O)NC(=O)N(C(C)C)C1=O (stereo not given)
inactive: [1] 12.4% | [2] 76.6% | [3] 88.4% | [4] 92.7% | [5] 90.6% | [6] 93% | [7] 64.7% | [8] 48.6% | [9] 42% | [10] 53.2%

O=C(O)c1cc([N+](=O)[O-])cc([N+](=O)[O-])c1
inactive: [1] 109% | [2] 96.6% | [3] 86.8% | [4] 105% | [5] 91.8% | [6] 84.6% | [7] 98% | [8] 105% | [9] 97% | [10] 106%

CC/C(=C(\c1ccc(OCCN2CCOCC2)cc1)c1ccc(OC(=O)Cc2ccccc2)cc1)c1ccc(Cl)cc1
inactive: [1] 112% | [2] 95.1% | [3] 114% | [4] 99.6% | [5] 103% | [6] 95.3% | [7] 107% | [8] 99.7% | [9] 99% | [10] 101%

ClC1OC(Cl)(Cl)C(Cl)(Cl)OC1(Cl)Cl (stereo not given)
inactive: [1] 106% | [2] 103% | [3] 88.3% | [4] 112% | [5] 103% | [6] 104% | [7] 100% | [8] 104% | [9] 108% | [10] 106%

COc1ccc(N)cc1N
inactive: [1] 102% | [2] 113% | [3] 88.7% | [4] 101% | [5] 106% | [6] 88.2% | [7] 105% | [8] 105% | [9] 100% | [10] 120%

C[C@]12CCC3[C@@H](C[C@@H]4SC(Nc5ccccc5)=N[C@@]45CC(=O)CC[C@]35C)[C@@H]1CCC2=O (stereo not given in full)
active: [1] 1.93% | [2] -55.6% | [5] -82.4% | [6] -16.1% | [8] -1.09% | [9] -58.1% | [10] 1.73%
inactive: [3] 41.5% | [4] 21.9% | [7] 26.3%

N#CCC(=O)c1ccccc1
inactive: [1] 99.8% | [2] 110% | [3] 84.3% | [4] 111% | [5] 101% | [6] 95.2% | [7] 104% | [8] 107% | [9] 103% | [10] 114%

Nc1ccc(P(=O)(O)O)cc1
inactive: [1] 97.4% and 95.9% | [2] 104% and 103% | [3] 95% and 94.5% | [4] 108% and 107% | [5] 102% and 94.7% | [6] 99.5% and 92.7% | [7] 110% and 107% | [8] 110% and 99.8% | [9] 89.1% and 98% | [10] 117% and 111%

COc1ccc(/C=C(/C)[N+](=O)[O-])cc1OC
inactive: [3] 78.5% and 53.6% | [4] 65.9% and 79.3% | [6] 19.4% and 47.7% | [7] 52.9% and 47.9% | [8] 46.1% and 23.8%
active: [1] -25.4% and -17.4% | [2] -70.6% and -16.3% | [5] -46.5% and -15.8% | [9] -51.5% and -88.8% | [10] -50.9% and 4.89%
